Out of some 2,400 compounds screened, about 1,400 (58%) were called active.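 How the source made its calls: active means inhibition of 30% or more at any tested dose; inconclusive means primary hits over the limit that were never retested; inactive means the rest.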 The set was probably picked from earlier hits. The list shows a part of the results.
Assay: coupled detection enzyme interference, dose response, artefact control for MgcRacGAP inhibitor project, biochemical, coupled enzyme counter-screen (AID 624351);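 further: signal is the ADP detection kit reading of free GDP without any GAP enzyme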
Details: ADP Hunter coupled enzyme counter-screen, fluorescence, no MgcRacGAP; series mostly up to 80 µM
In the case of COc1ccc(NC(=O)CNCc2cccs2)c(OC)c1, the IC50 is reported as “inactive”. With COc1cc(/C=N/NC(=O)c2ccc3c(c2)OCO3)ccc1O the IC50 was 31.9 µM (active). For Nc1ccc2nc(Cc3ccccc3)[nH]c2c1, the IC50 was 72.6 µM (active). With Fc1ccc(CNCc2ccccc2Cl)cc1 the IC50 was “inactive”. In the case of COc1cc(OC)c2cc[nH]c2c1, the IC50 is reported as 80.5 µM (active). With COc1ccc(C)cc1NC(=O)C(NCC(O)c1ccccc1)c1ccccc1 (stereo unspecified) the IC50 was “inactive”. With O=[N+]([O-])/C=C/c1ccc2c(ccn2Cc2ccccc2)c1 the IC50 was “inactive”. For Cn1cccc1CC(=O)N/N=C/C=C/c1ccco1, the IC50 was “inactive”. With Cc1ccc2c(C)nc(/N=C(\N)NC(=O)N3c4ccccc4Sc4ccccc43)nc2c1 the IC50 was “inactive”. For CC(=O)C1=C(S(=O)(=O)c2ccc(C)cc2)CS(=O)(=O)C1, the IC50 was “inactive”. For C/C(CC(=O)Nc1ccc(N(C)C)cc1)=N\NC(=O)c1ccncc1, the IC50 was 74.6 µM (active). For COc1ccc(C(=O)/C=C/c2ccc(O)cc2)c2c1CC(O)C(C)(C)O2 (stereo unspecified), the IC50 was 52.3 µM (active). In the case of COc1cc(CNCc2ccccc2C(F)(F)F)cc(OC)c1, the IC50 is reported as “inactive”. With COc1cc(/C=N/NC(=O)CC2C(=O)NN=C2C)ccc1O (stereo unspecified) the IC50 was 59.1 µM (active). For COc1ccc(NCCC(O)c2ccc(Cl)cc2)cc1 (stereo unspecified), the IC50 was 28 µM (active). With Cc1ccc(OCCCN2CCCC2)c(C)c1 the IC50 was “inactive”. In the case of S=c1[nH]nc(-c2ccncc2)n1/N=C/c1ccccc1, the IC50 is reported as 39.6 µM (active). With COc1cccc(OC)c1OCCNC(C)(C)C the IC50 was “inactive”. In the case of Cc1ccc(NC(=O)CNCC(c2ccccc2)N(C)C)cc1F (stereo unspecified), the IC50 is reported as “inactive”. With CC(=O)Oc1ccc2c(=O)c(Oc3ccccc3)coc2c1OC(C)=O the IC50 was “inactive”. In the case of Cc1cc(C)c2c(=N)c3ccccc3n(CCCCCCCCn3c4ccccc4c(=N)c4c(C)cc(C)nc43)c2n1, the IC50 is reported as “inactive”. In the case of COc1cc(CNCc2cc(OC)c(OC)c(OC)c2)cc(OC)c1, the IC50 is reported as “inactive”. With COc1ccc(C2CC(c3ccc4ccccc4c3)=NN2C(=O)CNC2CCCCC2)cc1 (stereo unspecified) the IC50 was “inactive”. With CC1CC(C)CN(CC(=O)NC(c2ccccc2)c2ccccc2)C1 (stereo unspecified) the IC50 was “inactive”. In the case of COc1ccc2c(C)cc3n[nH]c(=S)n3c2c1, the IC50 is reported as 15.8 µM (active). For Oc1ccc(Cc2ccccc2Cl)c(O)c1, the IC50 was 60.2 µM (active). With O=C1C(Cl)=C(NCCc2ccccc2)C(=O)c2ccccc21 the IC50 was “inactive”. For CN1CCN(Cc2coc3c(Cl)cc(Cl)cc3c2=O)CC1, the IC50 was “inactive”. In the case of Oc1ccc(/C=N/Nc2cccc(Cl)n2)c(O)c1, the IC50 is reported as 25.6 µM (active). In the case of CCN(CC)c1ccc(/C=C2/SC(=O)N(C(C)C)C2=O)o1, the IC50 is reported as 58.5 µM (active). In the case of O=C1c2c([N+](=O)[O-])cc([N+](=O)[O-])cc2S(=O)N1Cc1ccccc1 (stereo unspecified), the IC50 is reported as “inactive”. In the case of O=C(c1cccs1)N1CCN(Cc2ccncc2)CC1, the IC50 is reported as “inactive”. For CN(C)c1ccc2c(c1)C(=NO)c1ccccc1-2, the IC50 was 42.8 µM (active). With CCCS(=O)(=O)N1CCN(C2CCC(C)CC2)CC1 (stereo unspecified) the IC50 was “inactive”. With COC(=O)c1c(NC(=O)CCNCc2ccco2)sc2c1CCC2 the IC50 was “inactive”. In the case of Oc1ccc(-c2csc(-c3cccnc3)n2)cc1O, the IC50 is reported as 11 µM (active). For CCn1c(-c2ccccc2)csc1=Nc1ccc(O)cc1, the IC50 was 35.8 µM (active). For Cc1cc(O)ccc1Nc1nc(-c2cccs2)cs1, the IC50 was 44 µM (active). For CC(=O)NC(Nc1c(C)n(C)n(-c2ccccc2)c1=O)C(Cl)(Cl)Cl (stereo unspecified), the IC50 was “inactive”. For CCOc1cc(/C=N/NC(=O)c2ccccc2-n2cccc2)ccc1O, the IC50 was 44.9 µM (active). In the case of Cc1ccc(Nc2n[nH]c(=S)s2)cc1F, the IC50 is reported as 50.3 µM (active). In the case of COc1ccc(CN2CCN(Cc3cccc(F)c3)CC2)cc1OC, the IC50 is reported as “inactive”. With Cc1[nH]c2ccccc2c1/C=N/Nc1nncn1N the IC50 was 62.6 µM (active). With CCOC(=O)N/N=C/c1ccc(N2CCOCC2)s1 the IC50 was 53 µM (active). In the case of COc1ccc(Cc2nnc(NC(=O)Cc3cccs3)s2)cc1, the IC50 is reported as “inactive”. For c1cc(CN2CCN(C3CCCCCC3)CC2)ccn1, the IC50 was “inactive”. For Cc1sc2ccc3sccc3c2[n+]1C, the IC50 was “inactive”. For O=C(N/N=C/c1sc2ccccc2c1O)c1cccc2ccccc12, the IC50 was 60.6 µM (active). With CCCCn1c(SCC(=O)c2ccc(O)c(O)c2)nc2ccsc2c1=O the IC50 was 45.9 µM (active). For O=C(Oc1ccc2c(c1)OCO2)c1ccncc1, the IC50 was “inactive”. In the case of Cc1ccc(NC(=O)CN2CCN(C)CC2)cc1Br, the IC50 is reported as “inactive”. In the case of N#C/C(=C/c1ccc(N2CCOCC2)o1)c1nc2ccccc2[nH]1, the IC50 is reported as 38.6 µM (active). In the case of COc1cc(/C=N/Nc2nn3cnnc3c3ccccc23)ccc1O, the IC50 is reported as 58.4 µM (active). In the case of CCCCCC(=O)Nc1cc(S(=O)(=O)O)cc2cc(S(=O)(=O)O)cc(O)c12, the IC50 is reported as “inactive”. In the case of Oc1ccc(-c2csc(-c3cccnc3)n2)c(O)c1, the IC50 is reported as 43.4 µM (active). With CCNc1nc(NCC)nc(N/N=C/c2ccc(O)c(O)c2)n1 the IC50 was 50.4 µM (active). For CCC(CC)N1CCN(C(=O)c2cccc(Cl)c2)CC1, the IC50 was “inactive”. With COc1ccccc1N1CCN(CC(=O)c2ccc(F)cc2)CC1 the IC50 was “inactive”. For CC(=O)Oc1ccc([N+](=O)[O-])cc1N1C(=O)c2ccccc2C1=O, the IC50 was “inactive”. With CCN(CC)CCCNCC(=O)Nc1ccc2c(c1)CCC2 the IC50 was “inactive”. For COc1cc(/C=N/NC(=O)c2ccc(N3CCCC3=O)cc2)ccc1O, the IC50 was 31.5 µM (active). With Cc1ccc(C(C)C)c(OCCCCN2CCNCC2)c1 the IC50 was “inactive”. For c1ccc(-c2ccccc2OCCOCCN2CCOCC2)cc1, the IC50 was “inactive”. In the case of COc1cc(/C=N/n2c(C3CCCCC3)n[nH]c2=S)ccc1O, the IC50 is reported as 51.8 µM (active). In the case of CC(=O)N1CCN(c2ccc(Nc3ncnc4c3oc3ccccc34)cc2)CC1, the IC50 is reported as 42.5 µM (active). In the case of COC(=O)CCNCCSc1nnc(-c2ccco2)n1Cc1ccccc1, the IC50 is reported as “inactive”.

From PubChem BioAssay AID624351 (Southern Research Specialized Biocontainment Screening …, 2012)
